# Results filed as inconclusive are left out. Activity calls are given as the source filed them.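 The calls were made as follows, unless noted: active = compounds whose cell count with miR-34 switched on is under 0.7 times the count with it off; inactive = the rest.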
# What was measured:
# [1] = viability loss in pontine glioma line – cell-based, SU-DIPG-XIII, MIPE4.0, CellTiter-Glo, qHTS, dose response (AID 1347061; cut-off not given, nearly all actives have AC50 up to about 37 µM;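 also: cells exposed to compound for 48 hours before readout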); details: CellTiter-Glo ATP luminescence
# [2] = viability loss in pontine glioma line – cell-based, JHH-DIPG-1, MIPE4.0, CellTiter-Glo, qHTS, dose response (AID 1347062; cut-off not given, nearly all actives have AC50 up to about 27 µM); details: JHH-DIPG-1 viability, CellTiter-Glo ATP luminescence
# [3] = viability loss in pontine glioma line – cell-based, SU-DIPG-IV, MIPE4.0, CellTiter-Glo, qHTS, dose response (AID 1347063; cut-off not given, nearly all actives have AC50 up to about 30 µM;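 also: compound exposure lasted 48 hours before the viability readout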); details: CellTiter-Glo ATP luminescence
# [4] = viability loss in pontine glioma line – cell-based, SU-DIPG-XIII, MIPE5.0, CellTiter-Glo, qHTS, dose response (AID 1347064; cut-off not given, nearly all actives have AC50 up to about 23 µM;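 as to AC50: cells exposed to compound for 48 hours before the viability read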); details: CellTiter-Glo ATP luminescence
# [5] = growth inhibition of DIPG cells – cell-based, MIPE4.0 library, CellTiter-Glo luminescence, qHTS (AID 1347066; cut-off not given, nearly all actives have AC50 up to about 30 µM;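 also: cells exposed to compound for 48 hours before readout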); details: SU-DIPG-VI viability, CellTiter-Glo ATP luminescence
# [6] = JHH-DIPG-1 glioma cell viability, MIPE5.0 library, CellTiter-Glo luminescence, qHTS (AID 1347067; cut-off not given, nearly all actives have AC50 up to about 26 µM;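 also: cells exposed to compound for 48 hours before readout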); details: JHH-DIPG-1 glioma viability, CellTiter-Glo ATP luminescence
# [7] = growth inhibition of DIPG cells – cell-based, MIPE5.0 library, qHTS (AID 1347068; cut-off not given, nearly all actives have IC50 up to about 30 µM); details: SU-DIPG-XXV viability
# [8] = viability loss in pontine glioma line – cell-based, SU-DIPG-XXV, MIPE5.0, CellTiter-Glo, qHTS, dose response (AID 1347065; cut-off not given, nearly all actives have AC50 up to about 26 µM;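 also: cells exposed to compound for 48 hours before ATP readout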); details: CellTiter-Glo ATP luminescence
# [9] = viability loss with induced miR-34 in A549 – imaging, A549 dox-inducible miR-34, nuclei and caspase counts, primary screen (AID 1347080); details: A549 miR-34 inducible, Hoechst nuclei count, 48 h
# [10] = MELAS cybrid and Rieske KO viability enhancers – cell-based, MELAS cybrids, Rieske KO mouse fibroblasts, CellTiter-Glo, primary screen (AID 1508586;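 active = mean z-score across replicates of 1.96 or higher in either the MELAS or the Rieske mutant cell line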;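 also: z relative to plate mean and SD of compound and empty wells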); details: low glucose
# [11] = measured here: relative caspase fold change +Dox/-Dox
# [12] = measured here: total cells with miR-34 induction, stronger effect = lower value
# [13] = measured here: total cells without miR-34 induction
# [14] = MELAS cybrid survival, CellTiter-Glo 48 h, stronger effect = higher value
# [15] = Rieske KO mouse fibroblast survival, CellTiter-Glo 72 h
# [16] = stronger effect = lower value, cell number ratio, induced over uninduced
compound,measurement,setting,value
COC1(CS(=O)c2ccccc2)CCN(CCc2c[nH]c3ccc(F)cc23)CC1 (stereo unspecified),outcome,[1],inactive
same,outcome,[2],inactive
same,outcome,[3],inactive
same,outcome,[4],inactive
same,outcome,[5],inactive
same,outcome,[6],inactive
same,outcome,[7],inactive
C[C@](O)(COc1ccc(C#N)cc1)C(=O)Nc1ccc(C#N)c(C(F)(F)F)c1,outcome,[2],inactive
same,outcome,[3],inactive
same,outcome,[4],inactive
same,outcome,[8],inactive
same,outcome,[5],inactive
same,outcome,[7],inactive
same,fold change,[9]; stronger effect = lower value,0.889 (inactive)
same,fold change,[9]; [11],1.23
same,cell count,[9]; [12],6840
same,cell count,[9]; [13],7700
same,z-score,[10]; [14],-0.434 (inactive)
same,z-score,[10]; [15],0.535
CCCCCCC(C)(C)c1cc(O)c2c(c1)OC(C)(C)C1CC=C(CO)C[C@H]21 (stereo partly specified),AC50,[4],9.34 µM (active)
same,AC50,[8],7.42 µM (active)
same,AC50,[6],7.42 µM (active)
C[C@@H](C1CC[C@@]2(O)C3=CC(=O)[C@@H]4C[C@@H](O)[C@@H](O)C[C@]4(C)[C@H]3CC[C@]12C)[C@H](O)CCC(C)(C)O (stereo partly specified),outcome,[4],inactive
same,outcome,[8],inactive
same,outcome,[6],inactive
C[C@]12CCC3c4ccc(OC(=O)N(CCCl)CCCl)cc4CCC3C1CC[C@@H]2O (stereo partly specified),fold change,[9]; stronger effect = lower value,1.19 (inactive)
same,fold change,[9]; [11],0.867
same,cell count,[9]; [12],2030
same,cell count,[9]; [13],1700
O=C(NCCN1CCC2(CC1)C(=O)NCN2c1ccccc1)c1ccc2ccccc2c1,fold change,[9]; [16],0.966 (inactive)
same,fold change,[9]; [11],1.81
same,cell count,[9]; [12],5740
same,cell count,[9]; [13],5940
Cc1sc2c(c1C)C(c1ccc(Cl)cc1)=NC(CC(=O)Nc1ccc(O)cc1)c1nnc(C)n1-2 (stereo unspecified),outcome,[7],inactive
same,fold change,[9]; [16],0.898 (inactive)
same,fold change,[9]; [11],0.692
same,cell count,[9]; [12],4940
same,cell count,[9]; [13],5500
same,z-score,[10]; [14],-0.542 (inactive)
same,z-score,[10]; [15],-4.37
CCCCC/C=C\C/C=C\C/C=C\C/C=C\CCCC(=O)NCCc1c[nH]c2ccc(O)cc12,fold change,[9]; [16],1 (inactive)
same,fold change,[9]; [11],0.653
same,cell count,[9]; [12],5660
same,cell count,[9]; [13],5630
CCCCCCCCCC(=O)OC[C@H](COP(=O)([O-])OCC[N+](C)(C)C)OC(=O)CCCCCCCCC,fold change,[9]; [16],0.907 (inactive)
same,fold change,[9]; [11],0.797
same,cell count,[9]; [12],5320
same,cell count,[9]; [13],5860
Cc1c(C(=O)Nc2cccc(C(F)(F)F)c2)cc(-c2ccccc2)n1CCCN1CCOCC1,AC50,[3],18.7 µM (active)
same,outcome,[4],inactive
CCCCC/C=C\C/C=C\C/C=C\C/C=C\CCCC(=O)N[C@@H](CO)C(=O)O,fold change,[9]; [16],1.06 (inactive)
same,fold change,[9]; [11],1.04
same,cell count,[9]; [12],5850
same,cell count,[9]; [13],5540
CN=C(NS(=O)(=O)c1ccc(Cl)cc1)N1CC(c2ccccc2)C(c2ccc(Cl)cc2)=N1 (stereo unspecified),fold change,[9]; [16],0.741 (inactive)
same,fold change,[9]; [11],0.564
same,cell count,[9]; [12],4700
same,cell count,[9]; [13],6340
CCCCC/C=C\C/C=C\C/C=C\C/C=C\CCCC(=O)NCCCl,fold change,[9]; [16],1.01 (inactive)
same,fold change,[9]; [11],1.15
same,cell count,[9]; [12],6340
same,cell count,[9]; [13],6270
C[C@@]1(CO)[C@H](O)CC[C@@]2(C)[C@H]1CC[C@H]1C[C@@H]3C[C@@]12CC[C@]3(O)CO,fold change,[9]; stronger effect = lower value,1.03 (inactive)
same,fold change,[9]; [11],0.966
same,cell count,[9]; [12],2420
same,cell count,[9]; [13],2350

# — PubChem BioAssay
